Laboratory results from PubChem BioAssay.
Results with a measured potency or affinity are listed apart. Inconclusive results are not listed. The source made the active and inactive calls. Unless noted, the rule behind the calls is not given here.

Tests used:
[1] = viability loss in HepG2 hepatoma cells – cell-based, cherry-picks, set 2, cytotoxicity control, dose response (AID 687002;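 active = a dose-response fit showing signal loss, with half-maximal concentration no higher than twice the top tested dose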)
[2] = viability loss in HeLa cells – cell-based, ATP luminescence, cherry-pick samples, cytotoxicity control, dose response (AID 687004;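 active = a fitted half-maximal concentration no higher than twice the top valid tested dose, with signal falling as cells die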;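 note: 0% = neutral control median and -100% = staurosporine 10 µM control median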)
[3] = PAX8 transcriptional activity inhibition in RMG-I – RMG-I cells, luciferase, cherry-pick, dose response (AID 687027;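 active = every replicate test run called active, with the signal dropping as expected and potency within twice the top valid dose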)
[4] = RMG-1 ovarian cancer cell viability loss – cherry-pick, dose response (AID 687029;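 active = signal drop whose fitted half-maximal concentration is at most twice the top valid dose, in every test run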;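 note: cells exposed to compound for 96 hours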)
[5] = IOSE-T80 viability loss, PAX8-independent line – cell-based, cherry-pick, selectivity assay for PAX8 inhibitor project, dose response (AID 687032;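 active = fitted half-maximal concentration for viability loss no higher than twice the top valid dose, in every repeat run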;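 note: cells exposed to compound for 96 h before reading; 0% = neutral control wells and -100% = 2 µM mitoxantrone kill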)
[6] = CMV-driven luciferase expression suppression in HEK293 – cell-based, luminescence, dry powder, counter-screen for Pax8 inhibitor project, dose response (AID 743020;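 active = signal-lowering compounds whose fitted half-maximal concentration is at or below twice the top tested dose in every run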;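 note: HEK293 cells stably expressing the CMV luciferase reporter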)
[7] = general cell-killing toxicity readout – plate reader, dry powder samples, cytotoxicity control for PAX8 inhibitor project, dose response (AID 743021)
[8] = IGROV1 cell killing – plate reader, dry powder samples, PAX8 inhibitor project, dose response (AID 743043);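 note: more negative means fewer viable cells or more cytotoxicity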
[9] = OVCAR-3 cell viability loss – plate reader, dry powder samples, PAX8 inhibitor project, dose response (AID 743044); details: max activity: at 35 µM, hits give low values unless noted
[10] = toxicity toward immortalized ovarian surface epithelium – cell-based, plate reader, dry powder samples, cytotoxicity control for PAX8 inhibitor project, dose response (AID 743045);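 note: 0% = neutral control median and -100% = positive control median; more negative values mean more cell killing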
[11] = A2780 cell killing – plate reader, dry powder samples, cytotoxicity control, dose response (AID 743046);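 note: 0% = neutral control wells and -100% = cytotoxic reference compound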
[12] = OVCAR8 cell viability loss – plate reader, dry powder samples, PAX8 project, dose response (AID 743197)

COC(=O)C1=C(C)N(Cc2ccc(Cl)cc2)C(=S)NC1c1ccc(Br)cc1 (centres undefined)
inactive: outcome [1] | outcome [2]

COC(=O)C1=C(C)N(Cc2ccc(Cl)cc2)C(=S)NC1c1cccc(F)c1 (centres undefined)
inactive: outcome [1] | outcome [2]

CC=Cc1ccc2n(c1=O)C[C@@H]1[C@@H](CO)[C@H](C(=O)N3CCc4ccccc4C3)N(C(=O)C3CC3)[C@H]21 (mixture of isomers)
inactive: outcome [1] | outcome [2]

O=C(O)CCCNC(=O)C(c1ccccc1)c1ccccc1
inactive: outcome [3] | outcome [4] | outcome [5] | outcome [6] | outcome [7]

Cc1cccc2sc(N3CCN(C(=O)c4cccs4)CC3)nc12
inactive: outcome [1] | outcome [2]

COc1cccc(NC(=S)NC(=O)Cc2ccc(Cl)cc2)c1
inactive: outcome [1] | outcome [2]

COc1ccc(CN2C(=O)C(CC(=O)NCCCCc3ccccc3)CC(C(=O)N3CCOCC3)=C2C)cc1 (centres undefined)
inactive: outcome [3] | outcome [4] | outcome [5] | outcome [6] | outcome [7]

COc1ccccc1NC(=S)NCc1ccc(Cl)cc1
inactive: outcome [1] | outcome [2]

COC(=O)C1=C(C)N(Cc2ccccc2)C(=S)NC1c1ccc(Br)cc1 (centres undefined)
inactive: outcome [1] | outcome [2]

CC1CCCC(NC(=O)COC(=O)c2ccccc2Sc2ccccc2C#N)C1C (centres undefined)
inactive: outcome [3] | outcome [4] | outcome [5] | outcome [6] | outcome [7]

O=C(CCCC(=O)OCC(Cl)=C(Cl)Cl)Nc1ccc(F)cc1
inactive: outcome [3] | outcome [4] | outcome [5] | outcome [6] | outcome [7]

O=[N+]([O-])c1cccnc1S(=O)(=O)c1ccccc1
inactive: activity change, negative = inhibition [3] -21.1% [at 8 µM]

O=C(c1ccc2c(c1)OCO2)N1CCN(c2ccc(C(F)(F)F)cn2)CC1
inactive: outcome [3] | outcome [4] | outcome [5] | outcome [6] | outcome [7]

Cc1ccc(NC(=O)C2CC(=O)N/C(=N/N=C/c3ccco3)S2)cc1C (centres undefined)
inactive: outcome [3] | outcome [4] | outcome [5] | outcome [6] | outcome [7]

Cc1ccc(NC(=S)N(CCCN2CCOCC2)Cc2ccccn2)cc1
inactive: outcome [3] | outcome [4] | outcome [5] | outcome [6]

CCOc1ccc2c(CC)cc(=O)oc2c1OCC
inactive: outcome [3] | outcome [4] | outcome [5] | outcome [6] | outcome [7]

CCOc1ccc(CNC(=S)NCc2ccc(OCC)cc2)cc1
inactive: outcome [1] | outcome [2]

COc1ccc(C2Nc3ccccc3C(=O)N2c2ccc(F)cc2)cc1CSc1ccccn1 (centres undefined)
inactive: outcome [3] | outcome [4]

Cn1c(SCC(=O)c2ccccc2)nnc1-c1ccccn1
inactive: outcome [3]

CCCCNC(=O)/C(=C/c1ccccc1)NC(C)=O
inactive: outcome [3] | outcome [4] | outcome [5] | outcome [6] | outcome [7]

O=C(CSc1ncccc1-c1nc2ccccc2[nH]1)N1CCc2ccccc21
inactive: outcome [3]

CCc1ccc(C(=O)NC(=S)NCc2cccnc2)cc1
inactive: outcome [1] | outcome [2]

COCCNC(=O)C/C(C)=N/NC(=O)C(=O)NC1CCCCC1
inactive: outcome [3] | outcome [4] | outcome [5] | outcome [6] | outcome [7]

O=C(c1cccs1)N1C[C@H](O)[C@@H](n2cc(C3CC3)nn2)C[C@@H]1c1ccccc1
inactive: outcome [3] | outcome [4] | outcome [5] | outcome [6] | outcome [7]

Cn1cc(/C=C(\C(=O)O)C(C(=O)O)=C2CCCCC2)c2ccccc21
inactive: outcome [3] | outcome [4] | outcome [5] | outcome [6] | outcome [7]

Cc1ccccc1Cn1cnc2ccccc2c1=O
inactive: outcome [3] | outcome [4] | outcome [5] | outcome [6] | outcome [7]

COC(=O)C1=C(C)N(Cc2ccc(Br)cc2)C(=S)NC1c1ccccc1 (centres undefined)
inactive: outcome [1] | outcome [2]

COC(=O)C1=C(C)N(Cc2ccccc2)C(=S)NC1c1ccc(Cl)cc1 (centres undefined)
inactive: outcome [1] | outcome [2]

CCCCCCCCC(=O)NCCOc1ccccc1
inactive: outcome [3] | outcome [4] | outcome [5] | outcome [6] | outcome [7]

C[C@H]1CCCCO[C@@H](CN(C)Cc2ccncc2)[C@@H](C)CN([C@@H](C)CO)C(=O)c2cc(NC(=O)Nc3ccccc3)ccc2O1
inactive: outcome [1] | outcome [2]

C[C@@H]1CN([C@H](C)CO)S(=O)(=O)c2ccc(C#Cc3ccccn3)cc2O[C@H]1CN(C)Cc1ccccc1
inactive: outcome [1] | outcome [2]

N/C(=N\OS(=O)(=O)c1cccc([N+](=O)[O-])c1)c1ccncc1
inactive: outcome [3] | outcome [4] | outcome [5] | outcome [6] | outcome [7]

CN(CC(=O)Nc1cccc(F)c1)C(=O)CCCc1cccs1
inactive: outcome [3] | outcome [4] | outcome [5] | outcome [6] | outcome [7]

COC(=O)CN1C(=S)N(C)C(=O)C1CC(=O)Nc1ccccc1 (centres undefined)
inactive: outcome [3] | outcome [4] | outcome [5] | outcome [6] | outcome [7]

C[C@@H]1CN([C@@H](C)CO)C(=O)c2cccc(NS(=O)(=O)c3ccc(F)cc3)c2O[C@H]1CN(C)Cc1ccc(-c2ccccc2)cc1
inactive: outcome [3] | outcome [4] | outcome [5] | outcome [6] | outcome [7] | outcome [8] | max activity [9] 17.5% | outcome [10] | outcome [11] | outcome [12]

O=C(NC1CCCC1)N1CCCCN2[C@@H](CO)[C@@H](c3ccc(/C=C/c4ccccc4)cc3)[C@@H]2C1
inactive: outcome [3] | outcome [4] | outcome [5] | outcome [6] | outcome [7] | outcome [8] | max activity [9] 28.4% [at 2.1 µM, hits give low values] | outcome [10] | outcome [12]

O=C(C[C@H]1C[C@H]2c3cc(NS(=O)(=O)c4ccc(F)cc4)ccc3O[C@H]2[C@H](CO)O1)NCc1ccc(-c2ccccc2)cc1
inactive: outcome [3] | outcome [4] | outcome [5] | outcome [6] | outcome [7] | outcome [8] | max activity [9] 10.6% [at 1 µM, hits give low values] | outcome [10] | outcome [11] | outcome [12]

C[C@@H]1CN([C@H](C)CO)C(=O)c2cccc(NC(=O)Nc3ccc(C(F)(F)F)cc3)c2O[C@H]1CN(C)CC1CC1
inactive: outcome [3] | outcome [4] | outcome [5] | outcome [6] | outcome [7] | outcome [8] | max activity [9] -14% [at 0.26 µM, hits give low values] | outcome [10] | outcome [11] | outcome [12]

CN(C)C(=O)c1cccc(-c2ccccc2[C@@H]2[C@@H](C#N)N(C(=O)C3CC3)[C@H]2CO)c1
inactive: outcome [3] | outcome [4] | outcome [5] | outcome [6] | outcome [7] | outcome [8] | max activity [9] 12.7% [at 0.26 µM, hits give low values] | outcome [10] | outcome [11] | outcome [12]

O=C(Nc1ccc(C(F)(F)F)cc1)Nc1ccc2c(c1)[C@@H]1C[C@@H](CC(=O)N3CCc4ccccc4C3)O[C@H](CO)[C@@H]1O2
inactive: outcome [3] | outcome [4] | outcome [5] | outcome [6] | outcome [7] | outcome [8] | max activity [9] 19.1% [at 2.1 µM, hits give low values] | outcome [10] | outcome [11] | outcome [12]

O=C(C[C@@H]1C=C[C@H](NC(=O)Nc2ccc(C(F)(F)F)cc2)[C@H](CO)O1)NCCN1CCCC1
inactive: outcome [3] | outcome [4] | outcome [5] | outcome [6] | outcome [7] | outcome [8] | max activity [9] 7.59% [at 2.1 µM, hits give low values] | outcome [10] | outcome [11] | outcome [12]

C[C@@H]1CN([C@@H](C)CO)C(=O)c2cc(NS(=O)(=O)c3ccc(Cl)cc3)ccc2O[C@@H](C)CCCCO[C@H]1CN(C)C
inactive: outcome [3] | outcome [4] | outcome [5] | outcome [6] | outcome [7] | outcome [8] | max activity [9] -14.3% | outcome [10] | outcome [11] | outcome [12]
